Laboratory results as given in paper PMC11574364.

Assays:
Assay in all cases: protein domain microarray probed with biotinylated miRNA; Domain array: 20 mM Tris-HCl pH 7.4, 200 mM KCl, 0.2 mM EDTA, 0.05% NP40, 2 ug/ul heparin, overnight 4 C. ORF array: PBS pH 7.0 with RNase inhibitor, 100 ng RNA; high values mean tight binding
Details in all cases: ssRNA
CELF6(1-2) = CELF6(1-2) (Homo sapiens, UniProt Q96J87)
NCBP2 = molecular target: T1, NCBP2 (Homo sapiens, UniProt P52298)
T1 sequence: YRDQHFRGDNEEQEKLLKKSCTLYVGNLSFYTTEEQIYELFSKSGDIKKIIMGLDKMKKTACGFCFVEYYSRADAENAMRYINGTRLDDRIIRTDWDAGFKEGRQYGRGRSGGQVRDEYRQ

hnRNP-D-like = molecular target: T2, hnRNP-D-like (Homo sapiens, UniProt O14979)
T2 sequence: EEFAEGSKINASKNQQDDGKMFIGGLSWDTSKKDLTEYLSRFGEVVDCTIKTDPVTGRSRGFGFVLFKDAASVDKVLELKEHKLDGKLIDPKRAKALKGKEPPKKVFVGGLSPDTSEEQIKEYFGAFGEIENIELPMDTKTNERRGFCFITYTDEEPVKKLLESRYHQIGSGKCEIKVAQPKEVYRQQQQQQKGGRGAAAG

IGF2BP2 = IGF2BP2 (Homo sapiens, UniProt Q9Y6M1)
Sequence of IGF2BP2 (Q9Y6M1 1-177): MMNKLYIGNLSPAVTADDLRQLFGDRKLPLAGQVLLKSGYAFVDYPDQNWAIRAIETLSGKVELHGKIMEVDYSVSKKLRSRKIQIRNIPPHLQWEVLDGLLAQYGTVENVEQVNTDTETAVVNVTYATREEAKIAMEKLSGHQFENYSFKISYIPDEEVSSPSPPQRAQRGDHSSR

NIFK = NIFK (Homo sapiens, UniProt Q9BYG3)
PABPNL1 = molecular target: T3, PABPNL1 (Homo sapiens, UniProt A6NDY0)
T3 sequence: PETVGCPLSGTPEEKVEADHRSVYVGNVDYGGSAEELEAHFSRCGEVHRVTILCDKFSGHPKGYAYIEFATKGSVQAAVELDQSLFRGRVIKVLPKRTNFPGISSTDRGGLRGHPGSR

PABPC5 = PABPC5 (Homo sapiens, UniProt Q96DU9)
Sequence of PABPC5 (Q96DU9 whole entry): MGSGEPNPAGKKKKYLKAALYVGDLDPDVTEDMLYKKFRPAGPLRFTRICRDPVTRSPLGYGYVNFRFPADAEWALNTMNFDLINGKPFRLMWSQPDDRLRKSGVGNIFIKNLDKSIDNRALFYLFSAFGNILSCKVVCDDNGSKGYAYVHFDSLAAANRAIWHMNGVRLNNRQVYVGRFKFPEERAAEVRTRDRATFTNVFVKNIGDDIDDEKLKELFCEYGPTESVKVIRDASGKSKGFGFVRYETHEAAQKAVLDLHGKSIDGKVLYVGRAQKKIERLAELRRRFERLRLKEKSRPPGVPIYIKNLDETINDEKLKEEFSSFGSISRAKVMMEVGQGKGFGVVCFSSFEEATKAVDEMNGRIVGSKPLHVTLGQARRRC

MYEF2(1-2) = molecular target: T4, MYEF2(1-2) (Homo sapiens, UniProt Q9P2K5)
T4 sequence: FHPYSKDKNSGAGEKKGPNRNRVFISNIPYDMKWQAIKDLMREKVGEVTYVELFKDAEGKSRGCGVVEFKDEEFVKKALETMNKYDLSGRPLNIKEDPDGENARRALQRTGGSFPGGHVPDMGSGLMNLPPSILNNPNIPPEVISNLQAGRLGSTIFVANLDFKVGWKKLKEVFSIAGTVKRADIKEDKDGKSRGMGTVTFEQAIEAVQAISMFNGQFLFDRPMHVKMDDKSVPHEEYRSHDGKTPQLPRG

CIRBP = molecular target: T5, CIRBP (Homo sapiens, UniProt Q14011)
T5 sequence: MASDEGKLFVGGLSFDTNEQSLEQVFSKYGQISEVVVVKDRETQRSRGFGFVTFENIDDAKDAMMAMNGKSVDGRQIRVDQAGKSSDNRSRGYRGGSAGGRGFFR

ELAVL4 = ELAVL4 (Homo sapiens, UniProt P26378)
Sequence of ELAVL4 (P26378 30-385): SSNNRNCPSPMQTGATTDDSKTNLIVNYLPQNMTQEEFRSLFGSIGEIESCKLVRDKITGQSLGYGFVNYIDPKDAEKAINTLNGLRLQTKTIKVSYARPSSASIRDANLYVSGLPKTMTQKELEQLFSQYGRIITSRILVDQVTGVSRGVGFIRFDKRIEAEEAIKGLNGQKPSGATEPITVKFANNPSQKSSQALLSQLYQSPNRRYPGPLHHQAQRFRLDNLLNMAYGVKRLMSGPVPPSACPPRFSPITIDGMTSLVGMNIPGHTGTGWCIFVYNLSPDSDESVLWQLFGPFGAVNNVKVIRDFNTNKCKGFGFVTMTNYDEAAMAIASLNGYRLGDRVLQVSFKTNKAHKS

hnRNP-M(3) = molecular target: T6, hnRNP-M(3) (Homo sapiens, UniProt P52272)
T6 sequence: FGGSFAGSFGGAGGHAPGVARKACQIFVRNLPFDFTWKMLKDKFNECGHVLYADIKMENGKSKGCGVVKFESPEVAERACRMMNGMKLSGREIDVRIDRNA

NONO = molecular target: T7, NONO (Homo sapiens, UniProt Q15233)
T7 sequence: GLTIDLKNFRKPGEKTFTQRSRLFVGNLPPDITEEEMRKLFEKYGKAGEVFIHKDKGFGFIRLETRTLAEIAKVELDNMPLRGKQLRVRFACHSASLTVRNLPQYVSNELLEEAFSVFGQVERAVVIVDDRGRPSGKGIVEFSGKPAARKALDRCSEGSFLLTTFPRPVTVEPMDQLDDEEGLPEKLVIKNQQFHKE

HNRNPCL3/4 = HNRNPCL3/4 (Homo sapiens, UniProt O60812)
Sequence of HNRNPCL3/4 (O60812 1-110): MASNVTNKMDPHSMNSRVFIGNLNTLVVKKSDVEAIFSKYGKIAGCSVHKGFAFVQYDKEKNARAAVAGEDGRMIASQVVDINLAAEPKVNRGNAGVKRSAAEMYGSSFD

ELAVL3 = ELAVL3 (Homo sapiens, UniProt Q14576)
Sequence of ELAVL3 (Q14576 20-367): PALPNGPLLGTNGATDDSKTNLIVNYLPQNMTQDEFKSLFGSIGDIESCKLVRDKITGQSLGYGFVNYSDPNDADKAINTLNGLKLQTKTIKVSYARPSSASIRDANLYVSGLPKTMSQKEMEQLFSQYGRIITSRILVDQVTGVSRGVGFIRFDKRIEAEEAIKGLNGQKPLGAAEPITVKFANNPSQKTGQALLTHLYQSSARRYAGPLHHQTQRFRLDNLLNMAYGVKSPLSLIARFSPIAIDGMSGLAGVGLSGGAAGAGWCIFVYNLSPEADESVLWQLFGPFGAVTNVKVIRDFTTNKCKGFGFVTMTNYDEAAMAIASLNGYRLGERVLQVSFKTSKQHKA

CPSF6 = CPSF6 (Homo sapiens, UniProt Q16630)
Sequence of CPSF6 (Q16630 60-180): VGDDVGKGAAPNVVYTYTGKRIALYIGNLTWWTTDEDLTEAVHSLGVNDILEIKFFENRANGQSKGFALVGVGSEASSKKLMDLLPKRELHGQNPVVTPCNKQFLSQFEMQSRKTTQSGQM

hnRNP-CL1 = hnRNP-CL1 (Homo sapiens, UniProt O60812)
Sequence of hnRNP-CL1 (O60812 1-110): as the sequence (O60812 1-110) above

EIF4B = EIF4B (Homo sapiens, UniProt P23588)
Sequence of EIF4B (P23588 75-190): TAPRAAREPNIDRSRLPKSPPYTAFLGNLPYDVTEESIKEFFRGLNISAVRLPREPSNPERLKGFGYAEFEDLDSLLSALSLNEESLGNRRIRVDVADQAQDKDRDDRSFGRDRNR

HTF9C = molecular target: T8, HTF9C (Homo sapiens, UniProt Q8IZ69)
T8 sequence: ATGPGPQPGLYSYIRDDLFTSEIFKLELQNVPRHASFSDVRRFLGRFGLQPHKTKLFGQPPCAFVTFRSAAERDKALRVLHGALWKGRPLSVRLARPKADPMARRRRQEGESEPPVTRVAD

NSAP1 = molecular target: T9, NSAP1 (Homo sapiens, UniProt O60506)
T9 sequence: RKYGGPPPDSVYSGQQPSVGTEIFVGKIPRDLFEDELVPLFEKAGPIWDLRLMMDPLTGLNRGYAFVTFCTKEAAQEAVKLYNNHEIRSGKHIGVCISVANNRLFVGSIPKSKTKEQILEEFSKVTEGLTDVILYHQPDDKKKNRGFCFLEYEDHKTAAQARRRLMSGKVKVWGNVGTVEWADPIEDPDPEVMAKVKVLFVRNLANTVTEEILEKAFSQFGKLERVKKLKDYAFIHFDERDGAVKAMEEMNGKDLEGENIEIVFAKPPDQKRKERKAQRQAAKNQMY

DAZ2/3 = molecular target: T10, DAZ2/3 (Homo sapiens, UniProt Q9NR90)
T10 sequence: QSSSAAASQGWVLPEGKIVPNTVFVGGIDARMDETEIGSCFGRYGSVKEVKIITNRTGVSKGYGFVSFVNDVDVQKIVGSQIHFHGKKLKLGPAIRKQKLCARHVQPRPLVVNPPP

Sequence of CELF6(1-2) (Q96J87 21-233): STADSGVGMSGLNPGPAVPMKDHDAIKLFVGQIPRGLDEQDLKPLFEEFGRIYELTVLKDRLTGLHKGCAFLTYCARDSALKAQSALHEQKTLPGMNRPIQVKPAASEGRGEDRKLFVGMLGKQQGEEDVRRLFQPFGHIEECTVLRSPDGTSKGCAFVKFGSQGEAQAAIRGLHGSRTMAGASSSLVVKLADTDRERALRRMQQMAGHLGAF

Sequence: UGAGGUAGUAGGUUGUAUGGUU
- binding signal (CELF6(1-2)): 89.8 ± 3.29 fluorescence intensity
- binding signal (NCBP2): 66.8 ± 8.78 fluorescence intensity
- binding signal (hnRNP-D-like): 741 ± 27.9 fluorescence intensity
- binding signal (IGF2BP2): 49.2 ± 7.44 fluorescence intensity
- binding signal (NIFK): 138 ± 7.4 fluorescence intensity
- binding signal (PABPNL1): 1110 ± 57.4 fluorescence intensity
- binding signal (PABPC5): 291 ± 13.4 fluorescence intensity
- binding signal (MYEF2(1-2)): 789 ± 41.9 fluorescence intensity
- binding signal (CIRBP): 1980 ± 32.4 fluorescence intensity
- binding signal (ELAVL4): 1450 ± 42.8 fluorescence intensity
- binding signal (hnRNP-M(3)): 78.7 ± 6.91 fluorescence intensity
- binding signal (NONO): 41.2 ± 0.665 fluorescence intensity
- binding signal (HNRNPCL3/4): 34.6 ± 6.43 fluorescence intensity
- binding signal (ELAVL3): 1020 ± 53.3 fluorescence intensity
- binding signal (CPSF6): 26.1 ± 6.17 fluorescence intensity
- binding signal (hnRNP-CL1): 43.3 ± 2.77 fluorescence intensity
- binding signal (EIF4B): 2140 ± 29.2 fluorescence intensity
- binding signal (HTF9C): 104.2 ± 0.884 fluorescence intensity
- binding signal (NSAP1): 1830 ± 24.4 fluorescence intensity
- binding signal (DAZ2/3): 151 ± 11.5 fluorescence intensity

Sequence: AGAGGUAGUAGGUUGCAUAGUU
- binding signal (CELF6(1-2)): 88.4 ± 8.85 fluorescence intensity
- binding signal (NCBP2): 29.2 ± 11.8 fluorescence intensity
- binding signal (hnRNP-D-like): 601 ± 9.77 fluorescence intensity
- binding signal (IGF2BP2): 130 ± 20.3 fluorescence intensity
- binding signal (NIFK): 81.96 ± 0.608 fluorescence intensity
- binding signal (PABPNL1): 1510 ± 38.3 fluorescence intensity
- binding signal (PABPC5): 351 ± 14.6 fluorescence intensity
- binding signal (MYEF2(1-2)): 1130 ± 77.2 fluorescence intensity
- binding signal (CIRBP): 2620 ± 43 fluorescence intensity
- binding signal (ELAVL4): 1830 ± 31 fluorescence intensity
- binding signal (hnRNP-M(3)): 68.4 ± 19.5 fluorescence intensity
- binding signal (NONO): 26.1 ± 4.07 fluorescence intensity
- binding signal (ELAVL3): 1430 ± 30.2 fluorescence intensity
- binding signal (EIF4B): 3250 ± 198 fluorescence intensity
- binding signal (HTF9C): 78 ± 2.68 fluorescence intensity
- binding signal (NSAP1): 1900 ± 59.9 fluorescence intensity
- binding signal (DAZ2/3): 260 ± 18.7 fluorescence intensity

Sequence: UGAGGUAGUAGGUUGUAUAGUU
- binding signal (CELF6(1-2)): 28.4 ± 3.05 fluorescence intensity
- binding signal (hnRNP-D-like): 288 ± 15.7 fluorescence intensity
- binding signal (IGF2BP2): 28.3 ± 5.47 fluorescence intensity
- binding signal (NIFK): 23 ± 0.658 fluorescence intensity
- binding signal (PABPNL1): 531 ± 16.5 fluorescence intensity
- binding signal (PABPC5): 52 ± 3.7 fluorescence intensity
- binding signal (MYEF2(1-2)): 228 ± 4.88 fluorescence intensity
- binding signal (CIRBP): 1010 ± 76.7 fluorescence intensity
- binding signal (ELAVL4): 725 ± 56.5 fluorescence intensity
- binding signal (hnRNP-M(3)): 22.8 ± 3.08 fluorescence intensity
- binding signal (NONO): 20.7 ± 2.69 fluorescence intensity
- binding signal (HNRNPCL3/4): 22.3 ± 2.99 fluorescence intensity
- binding signal (ELAVL3): 476 ± 12.5 fluorescence intensity
- binding signal (CPSF6): 23 ± 8.56 fluorescence intensity
- binding signal (hnRNP-CL1): 31.8 ± 10.7 fluorescence intensity
- binding signal (EIF4B): 883 ± 50 fluorescence intensity
- binding signal (NSAP1): 755 ± 86.6 fluorescence intensity
- binding signal (DAZ2/3): 37.8 ± 6.41 fluorescence intensity

Sequence: CAGUGCAAUGAUGAAAGGGCAU
- binding signal (CELF6(1-2)): 105 ± 14.1 fluorescence intensity
- binding signal (hnRNP-D-like): 250 ± 14.8 fluorescence intensity
- binding signal (IGF2BP2): 91.7 ± 5.63 fluorescence intensity
- binding signal (NIFK): 38.6 ± 4.43 fluorescence intensity
- binding signal (PABPNL1): 2030 ± 144 fluorescence intensity
- binding signal (PABPC5): 187 ± 8.46 fluorescence intensity
- binding signal (MYEF2(1-2)): 826 ± 53.3 fluorescence intensity
- binding signal (CIRBP): 2040 ± 82.9 fluorescence intensity
- binding signal (ELAVL4): 1170 ± 66.8 fluorescence intensity
- binding signal (hnRNP-M(3)): 37.9 ± 1.35 fluorescence intensity
- binding signal (HNRNPCL3/4): 29.9 ± 0.976 fluorescence intensity
- binding signal (ELAVL3): 868 ± 33.5 fluorescence intensity
- binding signal (CPSF6): 39.2 ± 6.51 fluorescence intensity
- binding signal (hnRNP-CL1): 23 ± 5.29 fluorescence intensity
- binding signal (EIF4B): 1810 ± 123 fluorescence intensity
- binding signal (HTF9C): 52.8 ± 3.39 fluorescence intensity
- binding signal (NSAP1): 398 ± 6.14 fluorescence intensity
- binding signal (DAZ2/3): 70.6 ± 0.849 fluorescence intensity

Sequence: UGAGGUAGUAGGUUGUGUGGUU
- binding signal (CELF6(1-2)): 224 ± 12 fluorescence intensity
- binding signal (NCBP2): 68.7 ± 13.2 fluorescence intensity
- binding signal (hnRNP-D-like): 751 ± 46.5 fluorescence intensity
- binding signal (IGF2BP2): 60.9 ± 10.8 fluorescence intensity
- binding signal (NIFK): 207 ± 7.23 fluorescence intensity
- binding signal (PABPNL1): 1609 ± 3.14 fluorescence intensity
- binding signal (PABPC5): 304 ± 27.6 fluorescence intensity
- binding signal (MYEF2(1-2)): 1050 ± 50.7 fluorescence intensity
- binding signal (CIRBP): 2020 ± 38.1 fluorescence intensity
- binding signal (ELAVL4): 1510 ± 102 fluorescence intensity
- binding signal (hnRNP-M(3)): 112 ± 17.8 fluorescence intensity
- binding signal (NONO): 62.6 ± 1.97 fluorescence intensity
- binding signal (HNRNPCL3/4): 36.4 ± 6.48 fluorescence intensity
- binding signal (ELAVL3): 1280 ± 96.1 fluorescence intensity
- binding signal (CPSF6): 32.1 ± 8.4 fluorescence intensity
- binding signal (hnRNP-CL1): 77.6 ± 17.1 fluorescence intensity
- binding signal (EIF4B): 2502 ± 2.61 fluorescence intensity
- binding signal (HTF9C): 182 ± 12.4 fluorescence intensity
- binding signal (NSAP1): 1770 ± 45.4 fluorescence intensity
- binding signal (DAZ2/3): 288 ± 6.91 fluorescence intensity

Sequence: UAGCUUAUCAGACUGAUGUUGA
- binding signal (CELF6(1-2)): 32.2 ± 4.03 fluorescence intensity
- binding signal (hnRNP-D-like): 40.3 ± 4.07 fluorescence intensity
- binding signal (IGF2BP2): 21.5 ± 2.16 fluorescence intensity
- binding signal (PABPNL1): 322 ± 10.4 fluorescence intensity
- binding signal (MYEF2(1-2)): 393 ± 6.4 fluorescence intensity
- binding signal (CIRBP): 801 ± 174 fluorescence intensity
- binding signal (ELAVL4): 825 ± 34.8 fluorescence intensity
- binding signal (hnRNP-M(3)): 20.6 ± 3.13 fluorescence intensity
- binding signal (HNRNPCL3/4): 22.52 ± 0.0849 fluorescence intensity
- binding signal (ELAVL3): 508 ± 14.6 fluorescence intensity
- binding signal (CPSF6): 36.4 ± 14.3 fluorescence intensity
- binding signal (EIF4B): 24.6 ± 5.08 fluorescence intensity
- binding signal (NSAP1): 42.1 ± 2.96 fluorescence intensity
- binding signal (DAZ2/3): 153 ± 9.91 fluorescence intensity
